From PubChem BioAssay (EPA / NIEHS) come the findings set out here.

Activity calls are given as the source filed them. The calls were made as follows: active = hit-call score of the fitted dose curve at least 0.9, where 1 is the maximum; inactive = score below 0.9.

Read-out in this test: CFLAR gene, CFLAR (gene 8837)
In words: LTEA_HepaRG_CFLAR: Life Technologies and Expression Analysis (LTEA) Assay for CFLAR gene using HepaRG (AID 2283455). The conditions noted are these: mRNA level, 48 h; actives raise or lower the signal. As for the experimental part: LTEA_HepaRG is a cell based, multiplexed-readout assay that uses HepaRG, a human liver cell line, with measurements taken at 48 hours after chemical dosing on a 96-well plate.LTEA_HepaRG_CFLAR is one of 102 assay component(s) measured in the LTEA HepaRG cell culture assay. It is a marker of Cell proliferation, survival, death.Data from the assay component LTEA_HepaRG_CFLAR was analyzed into 1 endpoint. This assay endpoint, LTEA_HepaRG_CFLAR, was analyzed with bidirectional fitting relative to DMSO as the negative control and baseline of activity. Using a type of inducible reporter, measures of mRNA induction for gain or loss-of-signal activity can be used to understand regulation of transcription factor activity. To generalize the intended target to other relatable targets, this assay endpoint is annotated to the cell cycle intended target family, where the subfamily is Cell proliferation, survival, death.
A total of 1060 chemcials from the ToxCast library were tested in eight-point concentration-response experiments. Cell culture and cytotoxicity assays were conducted at Thermo Fisher Scientific's Custom Services facility (Madison, WI). A single lot of human HepaRG cells (Thermo Fisher Scientific, Frederick, MD) was used for the cell culture experiments. 96-well format collagen type I coated plates of human HepaRG cells were prepared using established methods. Briefly, cryopreserved HepaRG cells were thawed, plated at a density of approximately 100,000 cells/well in HepaRG Thaw, Plate, and General Purpose media (HPRG770, Thermo Fisher Scientific), and incubated for 48 hours. 0.5% DMSO was selected as vehicle control to balance the requisite need of DMSO in HepaRG cultures to maintain differentiation (for example, baseline metabolism, proportions of hepatocytes vs. cholangiocytes), while enabling further hepatic receptor pathway activation (for example, PXR and CAR) in response to chemical exposure. 48 hours after plating, the culture medium was replaced with HepaRG Serum-Free Incudtion Media. Cells were exposed to each test chemical in duplicate and maintained in CO2 incubators for another 48 hours. Chemical plates were thawed to room temperature and 200x concentrations of treatment groups were prepared. 8-point conentration-reponse curves were made with the highest exposure at 100 uM, followed by half-log dilutions, all in 0.5% DMSO. Each test plate contained variouse controls, induction positive controls (1mM phenobarbital), cytotoxicity positive controls ([…] aflatoxin B1), vehicle controls (0.5% DMSO), and total lysis controls (0.5% DMSO). Cell morphology images were taken using an Essen IncuCyte FLR automated microscope, with six 96-well plates imaged in about 24 minutes. Images were captured and exported and JPEG files. Spent culture media was transfered to black-well plates for the LDH assay, and remaining media was sorted at -80 C for later use. Cells were treated with RLT buffer and frozen until shipped for gene expression analysis. Total RNA was isolated from the cell suspension in 75 uL of Buffer RLT (Qiagen, Germantown, MD 20874) by Quintiles/Expression Analysis (Durham, NC) using a custom isolation procedure. Total RNA from each plate well was transferred to a preamplification plate. Fluidigm's 96.96 Dynamic ArrayTM (Fluidigm, Amsterdam, the Netherlands) technology was used for gene expression analyses by quantitative reverse transcription polymerase chain reaction (qRT-PCR, performed by Quintiles/Expression Analysis, Durham, NC)89. Standard TaqManTM Assays (Applied Biosystems/ThermoFisher Scientific, Foster City, CA) were used to assess the expression of 93 genes selected based on their selectivity and sensitivity to important hepatic receptors known to be modulated by environmental chemicals; importance in human hepatocyte functionality; and hepatotoxicity. […]
With `Clc1ccc(C(c2ccc(Cl)cc2)C(Cl)(Cl)Cl)cc1`, the compound was classed as inactive. For the compound `O=C(O)C1C2CCC(O2)C1C(=O)O` (stereo not given), the compound was classed as inactive. Turning to `ClC1=C(Cl)C2(Cl)C3C(Cl)C=CC3C1(Cl)C2(Cl)Cl` (stereo not given), the compound was classed as inactive. As to `Nc1ccc(Oc2ccc(N)cc2)cc1`, the outcome was inactive. Regarding `Clc1ccc(Cl)c(Cl)c1`, the half-maximal activity concentration (AC50) (as a rule, the midpoint of the concentration-response curve, whichever way the signal moves) is 50 µM (active). Take `ClC1=C(Cl)[C@]2(Cl)[C@H]3[C@H]([C@@H]4C=C[C@H]3C4)[C@@]1(Cl)C2(Cl)Cl`: the outcome was inactive.

Turning to `Brc1ccc(Oc2ccccc2)cc1`, the compound was called inactive. As to `CC(C)(OOC(C)(C)c1ccccc1)c1ccccc1`, the compound was called inactive.

With `c1ccc2c(c1)oc1ccccc12`, the outcome was inactive. As to `CCCCCCCCOC(=O)c1ccc(C(=O)OCCCCCCCC)c(C(=O)OCCCCCCCC)c1`, the outcome was inactive. As for `O=C1CCCO1`, the result was inactive.

As for `CC(C)(C)C(O)(CCc1ccc(Cl)cc1)Cn1cncn1` (stereo not given), the compound was called inactive. For the compound `O=Cc1ccco1`, the outcome was inactive.

In the case of `Nc1ccc(Cl)cc1N`, the AC50 is 33.1 µM (active). In the case of `O=[N+]([O-])c1ccc(Oc2ccc(Cl)cc2Cl)cc1`, the call was inactive.

Turning to `Clc1ccc(C(c2ccc(Cl)cc2)C(Cl)Cl)cc1`, the call was inactive. As to `Cc1ccc(N=C=O)cc1N=C=O`, the outcome was inactive.

For `Cn1cc(-c2ccccc2)c(=O)c(-c2cccc(C(F)(F)F)c2)c1`, the AC50 is 9.92 µM (active). Take `C[C@]12C=CC3=C4CCC(=O)C=C4CC[C@H]3[C@@H]1CC[C@@H]2O`: the compound was called inactive. Consider `Nc1ccc([N+](=O)[O-])cc1`, for which the compound was classed as inactive. The same measure, in the same setting: in the case of `C=CCc1ccc2c(c1)OCO2` it was “inactive”; in that of `O=C(Nc1ccccc1)c1ccccc1I`, “inactive”; in that of `OCCCl`, “inactive”. For `CCC(C)c1ccc(O)cc1` (stereo not given), the compound was classed as inactive. On the same count and under the same terms, as for `COC(=O)c1ccccc1N`, the entry is “inactive”; as for `Cc1ccc([N+](=O)[O-])cc1`, “inactive”; as for `[O-][Cl+]O`, “inactive”. The same measure, in the same setting: in the case of `COc1cc(C=O)cc2c1[C@H](COC(N)=O)[C@]1(OC(C)=O)ON2C[C@H]2[C@@H]1N2C(C)=O` it was “inactive”.

Consider `c1ccc(NNc2ccccc2)cc1`, for which the compound was classed as inactive. As for `CCCCCOC(=O)c1ccccc1C(=O)OCCCCC`, the outcome was inactive. On the same count and under the same terms, in the case of `C1=Cc2cccc3cccc1c23` it was “inactive”; in that of `COP(=S)(OC)SCN1C(=O)c2ccccc2C1=O`, “inactive”; in that of `[As]#[In]`, “inactive”. With `OCCOCCO`, the outcome was inactive.

For the compound `CN(C)C(=O)Nc1ccc(Cl)cc1`, the call was inactive.

For `Oc1ccccc1Cl`, the call was inactive. For the compound `N#CC(Br)(Br)C(N)=O`, the compound was called inactive. For the compound `CC(O)CCO` (stereo not given), the result was inactive.

As for `Oc1ccc2ccc3cccc4ccc1c2c34`, the outcome was inactive.

With `CCN(CC)CCO`, the outcome was inactive.
